Data on five compounds can be found in PubChem BioAssay.

Calls of active or inactive are those of the source. Unless noted, how the calls were made is not given here.

A short description of assay [1]: anti-His antibody binders, primary screen, artefact control for SMM control protein annotation, biochemical, small-molecule microarray, 635 nm fluorescence (AID 1128).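 Further: score merges feature fluorescence with signal-to-noise for each printed compound spot.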 As to conditions: anti-His Alexa647 antibody binding, higher = more signal.
Assay [2] has as its system Human papillomavirus type 1a E7 protein (residues 1-88). As to the kind of experiment: HPV1a E7 small-molecule binders, primary screen, biochemical, small-molecule microarray, residues 1-88, 635 nm (AID 1129). The settings on record: small-molecule microarray binding, fluorescence 635 nm; higher = more signal.
Assay [3] deals with Focal adhesion kinase 1 (Homo sapiens) (UniProt Q05397). The assay can be described thus: small-molecule microarray binders of FAK, primary screen, biochemical, 635/667 nm fluorescence, BSA, DTT (AID 1130).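 Further: composite of spot emission at 667 nm and signal to noise over triplicate slides.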 As to conditions: PTK2 binding, 635 nm fluorescence, higher = more signal.
Focal adhesion kinase 1 (Homo sapiens), sequence (Q05397 whole entry, looked up): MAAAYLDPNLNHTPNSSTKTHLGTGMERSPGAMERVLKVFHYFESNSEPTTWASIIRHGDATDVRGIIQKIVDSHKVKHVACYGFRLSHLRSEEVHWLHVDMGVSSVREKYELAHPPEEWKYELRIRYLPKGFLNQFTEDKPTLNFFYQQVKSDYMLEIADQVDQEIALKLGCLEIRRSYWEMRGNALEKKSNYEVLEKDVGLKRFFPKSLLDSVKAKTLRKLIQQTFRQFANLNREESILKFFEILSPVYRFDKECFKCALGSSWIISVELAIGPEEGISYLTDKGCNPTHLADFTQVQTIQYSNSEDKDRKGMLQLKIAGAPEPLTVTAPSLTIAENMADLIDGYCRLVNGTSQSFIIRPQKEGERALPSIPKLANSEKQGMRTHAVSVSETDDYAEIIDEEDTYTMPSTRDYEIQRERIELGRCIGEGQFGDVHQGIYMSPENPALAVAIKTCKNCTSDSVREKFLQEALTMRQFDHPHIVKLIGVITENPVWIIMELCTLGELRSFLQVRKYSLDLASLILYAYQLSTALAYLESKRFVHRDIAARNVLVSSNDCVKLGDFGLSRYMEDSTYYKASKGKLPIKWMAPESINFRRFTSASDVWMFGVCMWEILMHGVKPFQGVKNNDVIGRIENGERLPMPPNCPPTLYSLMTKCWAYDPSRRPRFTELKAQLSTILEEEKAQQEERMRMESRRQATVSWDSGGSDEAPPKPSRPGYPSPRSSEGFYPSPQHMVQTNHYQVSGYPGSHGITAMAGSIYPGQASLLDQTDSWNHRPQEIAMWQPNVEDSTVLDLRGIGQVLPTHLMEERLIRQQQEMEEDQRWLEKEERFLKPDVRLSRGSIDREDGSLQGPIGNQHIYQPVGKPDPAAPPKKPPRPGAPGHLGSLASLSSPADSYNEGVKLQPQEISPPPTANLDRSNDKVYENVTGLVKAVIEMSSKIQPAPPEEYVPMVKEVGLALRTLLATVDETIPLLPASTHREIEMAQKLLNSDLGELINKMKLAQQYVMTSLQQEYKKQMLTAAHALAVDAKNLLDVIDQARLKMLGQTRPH
In assay [4] the test system is Fibrinogen (Alexa647-labelled). As to the kind of experiment: fibrinogen binders on compound microarrays, profiling panel, artefact control for SMM control-protein annotation, biochemical, small-molecule microarray, 635/667 nm fluorescence (AID 1131).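 Further: z-score merges 667 nm fluorescence with per-spot signal-to-noise over triplicate slides.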 As to conditions: fibrinogen-A647 binding fluorescence, higher = more signal.
Assay [5] has as its target Follistatin (Homo sapiens) (UniProt P19883). The assay can be described thus: follistatin binders on small-molecule microarrays, primary screen, biochemical, small-molecule microarray, 635/667 nm fluorescence (AID 1132). The settings on record: FST binding, 635 nm fluorescence, higher = more signal.
The target of assay [6] is Fibroblast growth factor 2 (Homo sapiens) (UniProt P09038). As to the kind of experiment: FGF2 binders on small-molecule microarrays, primary screen, biochemical, small-molecule microarray, 635/667 nm fluorescence (AID 1133). As to conditions: small-molecule microarray binding, FGF2, fluorescence 635/667; higher = more signal.
Fibroblast growth factor 2 (Homo sapiens), sequence (P09038 whole entry, looked up): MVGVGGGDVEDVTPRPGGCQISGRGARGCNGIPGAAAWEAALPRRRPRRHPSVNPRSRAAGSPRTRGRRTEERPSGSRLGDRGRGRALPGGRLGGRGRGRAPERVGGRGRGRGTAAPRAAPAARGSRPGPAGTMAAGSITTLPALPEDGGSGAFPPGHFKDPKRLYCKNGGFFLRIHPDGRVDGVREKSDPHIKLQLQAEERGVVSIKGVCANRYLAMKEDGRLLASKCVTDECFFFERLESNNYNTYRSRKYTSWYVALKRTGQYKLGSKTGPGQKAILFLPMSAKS
The nature of assay [7]: mitochondrial membrane potential change in A549 cells, profiling panel, cell-based, JC-1 fluorescence, basal, 24 h, 100 nL (AID 1138).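 Further: A549 lung adenocarcinoma cells under basal conditions with no added stimulus; test concentration not given here.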 The settings on record: higher = more signal.
Another assay concerns Lefty1. As to the kind of experiment: Lefty1 binders on small-molecule microarrays, primary screen, biochemical, small-molecule microarray, 635/667 nm fluorescence (AID 1139). The settings on record: small-molecule microarray binding, fluorescence 635/667; higher = more signal.
Assay [8] concerns wheat germ agglutinin (Triticum aestivum), Alexa647-labelled. The assay can be described thus: wheat germ agglutinin binders on compound microarrays, profiling panel, artefact control for SMM control-protein annotation, biochemical, small-molecule microarray, 635/667 nm fluorescence (AID 1140).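 Further: score merges 667 nm feature emission with signal to noise over triplicate slides.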 As to conditions: WGA-A647 binding, 635 nm fluorescence, higher = more signal.
Assay [9] concerns the target Luciferin 4-monooxygenase (Photinus pyralis) (UniProt P08659). As to the kind of experiment: firefly luciferase enzyme inhibitors, primary screen, biochemical, luminescence, purified enzyme, 2006 set (AID 1141).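 Further: cell-free assay with purified firefly luciferase at 100 ng per well in PBS; test concentration not given here.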 The settings on record: SteadyGlo luminescence, 30 min, higher = more signal, called active from +8 up or from −8 down.
Assay [10] has as its system Wnt5a (protein binding on small-molecule microarray). As to the kind of experiment: Wnt5a binders on small-molecule microarray, primary screen, biophysical, 635/667 nm fluorescence (AID 1142).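 Further: fluorescence read at 667 nm with signal to noise per printed feature.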 As to conditions: 635 nm fluorescence, higher = more signal.
Assay [11] in a line: cell viability in Huh7 cells, primary screen, cytotoxicity control for HCV replication inhibitor project, CellTiter-Glo luminescence, basal, 48 h (AID 1143).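 Further: Huh7 hepatoma cells carrying a hepatitis C replication reporter with no stimulus; test concentration not given here.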 The settings on record: Huh7 HCV replicon, higher = more signal, called active from +8 up or from −8 down. A general note: Cellular ATP, detected with luciferase, serves as a proxy for viable cell number.
The nature of assay [12]: P. aeruginosa biofilm formation inhibitors, primary screen, PAO1 strain, BacTiter-Glo luminescence, LB-PBS (AID 1144). The settings on record: 12 h, higher = more signal.
A short description of assay [13]: CREB reporter modulators without forskolin, primary screen, cell-based, PC12, CRE-LacZ reporter, unstimulated (AID 1145). As to conditions: no forskolin, luminescence, 4.5 h, higher = more signal, called active from +8 up or from −8 down.
Assay [14] can be described thus: CREB reporter modulators under forskolin, primary screen, cell-based, PC12, CRE-LacZ reporter, forskolin-stimulated (AID 1146).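 Further: PC12 cells with 6xCRE LacZ reporter stimulated by forskolin 10 µM; beta-galactosidase reporter signal reflecting CREB driven transcription.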 The settings on record: luminescence, 4.5 h, higher = more signal, called active from +8 up or from −8 down.
Assay [15] concerns the target Streptavidin (Streptomyces avidinii) (UniProt P22629). The assay can be described thus: streptavidin binders on small-molecule microarray, primary screen, artefact control for SMM compound annotation, biophysical, 635/667 nm fluorescence (AID 1147).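 Further: signal reflects streptavidin binding to arrayed compounds as a control protein.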 The settings on record: streptavidin binding, higher = more signal.
The nature of assay [16]: small-molecule binders of probe aInhba, primary screen, biochemical, small-molecule microarray, 635/667 nm fluorescence (AID 1148).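 Further: score merges 667nm spot fluorescence with signal-to-noise for antibody binding to printed compounds.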 The settings on record: higher = more signal.
Assay [17] addresses Torsin-1A (Homo sapiens) (UniProt O14656). As to the kind of experiment: torsin A binders from cell lysate, primary screen, small-molecule microarray, wild-type, 635/667 nm (AID 1149). The settings on record: COS7 hTOR1A-WT lysate, 635 nm fluorescence, higher = more signal.
Assay [18] has the same target. The assay can be described thus: small-molecule binders of mutant TOR1A in lysate, primary screen, cell lysate, small-molecule microarray, COS7 lysate, 635/667 nm fluorescence (AID 1150).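 Further: score pools 667 nm emission and signal to noise measuring lysate protein binding.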 The settings on record: COS7 hTOR1A mutant lysate, 635 nm fluorescence, higher = more signal.
Assay [19] has as its system Sonic hedgehog protein (Shh). As to the kind of experiment: small-molecule binders of Shh protein, primary screen, biochemical, small-molecule microarray, 635/667 nm fluorescence (AID 1151).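 Further: Shh protein binding to compounds spotted on small-molecule microarray slides; score combines spot fluorescence intensity with signal-to-noise across triplicate slides.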 As to conditions: small-molecule microarray binding, 635 nm fluorescence; higher = more signal.

Follistatin (Homo sapiens), sequence (P19883 whole entry, looked up): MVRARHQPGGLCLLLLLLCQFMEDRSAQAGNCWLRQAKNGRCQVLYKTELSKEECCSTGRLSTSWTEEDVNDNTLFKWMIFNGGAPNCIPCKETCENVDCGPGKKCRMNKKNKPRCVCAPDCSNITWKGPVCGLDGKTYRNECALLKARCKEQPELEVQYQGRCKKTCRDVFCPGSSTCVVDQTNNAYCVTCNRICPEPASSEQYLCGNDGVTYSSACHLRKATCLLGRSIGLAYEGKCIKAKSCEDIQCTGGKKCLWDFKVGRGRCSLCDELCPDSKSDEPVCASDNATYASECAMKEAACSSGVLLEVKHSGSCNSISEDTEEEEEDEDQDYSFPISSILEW
Streptavidin (Streptomyces avidinii), sequence (P22629 whole entry, looked up): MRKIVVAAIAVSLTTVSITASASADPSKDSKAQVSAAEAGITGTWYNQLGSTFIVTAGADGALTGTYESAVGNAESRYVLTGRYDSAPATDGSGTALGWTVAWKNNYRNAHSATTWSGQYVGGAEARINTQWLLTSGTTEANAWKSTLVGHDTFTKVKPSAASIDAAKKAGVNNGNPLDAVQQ
Luciferin 4-monooxygenase (Photinus pyralis), sequence (P08659 whole entry, looked up): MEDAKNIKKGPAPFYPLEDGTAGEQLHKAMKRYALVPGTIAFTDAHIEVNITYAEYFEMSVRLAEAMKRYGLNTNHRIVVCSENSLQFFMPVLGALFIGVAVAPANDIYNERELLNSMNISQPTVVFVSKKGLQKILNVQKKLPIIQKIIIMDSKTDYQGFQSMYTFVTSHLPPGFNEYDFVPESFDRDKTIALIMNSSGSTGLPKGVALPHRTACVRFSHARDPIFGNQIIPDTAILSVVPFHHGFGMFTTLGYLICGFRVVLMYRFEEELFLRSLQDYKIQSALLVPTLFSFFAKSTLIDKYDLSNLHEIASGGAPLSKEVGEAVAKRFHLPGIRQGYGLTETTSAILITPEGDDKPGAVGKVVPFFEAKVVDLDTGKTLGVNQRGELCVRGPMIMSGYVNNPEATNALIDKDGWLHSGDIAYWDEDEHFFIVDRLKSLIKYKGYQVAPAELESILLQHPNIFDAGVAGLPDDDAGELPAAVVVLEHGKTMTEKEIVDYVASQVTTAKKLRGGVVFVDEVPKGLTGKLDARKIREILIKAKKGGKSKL
Torsin-1A (Homo sapiens), sequence (O14656 whole entry, looked up): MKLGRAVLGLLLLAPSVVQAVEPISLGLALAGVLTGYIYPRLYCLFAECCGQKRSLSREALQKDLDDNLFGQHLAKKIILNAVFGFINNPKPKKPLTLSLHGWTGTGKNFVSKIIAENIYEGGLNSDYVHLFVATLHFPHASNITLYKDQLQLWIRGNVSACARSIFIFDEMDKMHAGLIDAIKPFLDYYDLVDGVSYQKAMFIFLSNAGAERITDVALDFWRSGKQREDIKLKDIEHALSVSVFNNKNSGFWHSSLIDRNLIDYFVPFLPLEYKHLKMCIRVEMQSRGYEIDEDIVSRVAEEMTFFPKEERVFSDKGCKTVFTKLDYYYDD

As to `C#CCN(CC1=CCCCC1)[C@H](c1ccccc1Br)[C@@H](O)Cc1ccccc1`, the composite z-score was 0.646 in assay [1]; -0.0173 in assay [2]; 1.98 in [3]; -0.671 in assay [4]; -0.688 in assay [5]; -1.05 in [6]. The composite z-score with Lefty1 is -0.955; in assay [8] it was 0.665; in [10], -0.0365; in assay [15] it was -0.949; in [16] it was -0.159; with Torsin-1A (Homo sapiens) [17] it was 1.07. In addition, the composite z-score in the assay with Torsin-1A (Homo sapiens) [18] was 0.962; in [19] it was -0.515. For the same compound, the z-score is -1.27 in [7]; -0.688 (inactive) in assay [9]; -1.5 (inactive) in assay [11]; 0.0281 (inactive) in assay [12]; 2.21 (inactive) in assay [13]; 0.219 (inactive) in assay [14].
`C=CCOC(=O)[C@@H]1[C@H]2C(=O)O[C@H](c3ccccc3)[C@H](c3ccccc3)N2[C@H](c2ccc(OCCOC(=O)[C@@H]3C[C@@H]4C(=O)N[C@@H](CCCCN(C)C)C(=O)N4[C@@H]3c3ccc(O)cc3)cc2)[C@@]12C(=O)Nc1ccc(I)cc12`: the composite z-score in assay [1] turned out to be 1.13; in assay [2], 0.799; in [3], 0.338; in assay [4], 0.177; in assay [5], 1.2; in assay [6] it was 1.34. Moreover, the composite z-score is 0.844 in the assay on Lefty1; 0.542 in assay [8]; 0.312 in assay [10]; 0.321 in [15]; 0.0649 in assay [16]; 0.724 in the assay with Torsin-1A (Homo sapiens) [17]. Besides, the composite z-score with Torsin-1A (Homo sapiens) [18] worked out at 1.84; in [19] it was 1.74. Also, the z-score in [7] is -1.78; in [9], -2.62 (inactive); in assay [11], -0.768 (inactive); in [12] it was -0.975 (inactive); in assay [13], -0.675 (inactive); in assay [14] it was 0.595 (inactive).
With `C=CC[C@@]1(C(=O)N(C)C)N=C(c2ccc(OCCCO)cc2)O[C@@H]1c1ccccc1N=[N+]=[N-]`, the composite z-score in [1] was found to be 3.01; in assay [2], 1.22; in [3], 0.489; in [4], 0.776; in [5] it was 1.28; in [6], 0.26. Moreover, the composite z-score in the assay on Lefty1 amounted to 0.406; in assay [8], 1.33; in [10], 0.554; in [15] it was 1.28; in [16], 0.274; in the assay with Torsin-1A (Homo sapiens) [17], 0.722. In addition, the results for the composite z-score (with Torsin-1A (Homo sapiens) [18]; in [19]) were 1.03 and 0.264, respectively. The z-score in assay [7] was 0.857; in [9] it was -9.07 (active); in [11] it was -2.25 (inactive); in [12], 0.557 (inactive); in [13], 0.227 (inactive); in assay [14], -0.825 (inactive).
`CCCC[C@@H]1C[C@H]1[C@@H](NC(=O)c1ccco1)c1ccc(C(=O)OC)cc1`: the composite z-score is -0.499 in assay [1]; 0.149 in assay [2]; 0.214 in assay [3]; 0.0507 in [4]; -0.943 in [5]; -1.42 in [6]. Further, the composite z-score was -0.431 in the assay with Lefty1; 0.586 in assay [8]; -0.195 in assay [10]; 0.564 in assay [15]; -0.154 in assay [16]; -0.708 with Torsin-1A (Homo sapiens) [17]. Further, the composite z-score in the assay with Torsin-1A (Homo sapiens) [18] is -0.319; in assay [19], -1.47. In addition, the z-score in assay [7] was -0.814; in assay [9] it was 1.94 (inactive); in [11], -1.88 (inactive); in assay [12], -0.333 (inactive); in assay [13], 0.0075 (inactive); in assay [14], 1.58 (inactive).
Consider `C#CCN(Cc1ccccc1Br)C(/C=C/c1ccccc1)CO` (stereo not given), for which the composite z-score is 0.448 in [1]; -0.265 in assay [2]; -0.102 in [3]; -0.171 in assay [4]; -0.523 in [5]; 0.774 in assay [6]. The composite z-score in the assay on Lefty1 is 0.0437; in assay [8], -0.618; in assay [10], -0.15; in assay [15], -0.175; in [16], -0.283; with Torsin-1A (Homo sapiens) [17] it was 0.0428. Moreover, the composite z-score with Torsin-1A (Homo sapiens) [18] was -0.653; in assay [19] it was -0.0683. Besides, the z-score in assay [7] was -1.01; in assay [9], 0.0615 (inactive); in assay [11], -4.79 (inactive); in assay [12], 0.825 (inactive); in assay [13] it was 5.19 (inactive); in assay [14], -1.04 (inactive).
